About 8,800 targets were measured; listed, in parts, are those with a hit and a random draw of the rest. About 0.5% of all pairs of compound and target were hits. Unmarked numbers belong to inactive results.
Tests used:
Test in all cases: log2 fold change, soluble protein after heating vs DMSO (PISA); higher = thermal stabilisation; K562 lysate, 10 uM; active = over 0.2 and 3.5 SD of the protein, either way, in both replicates (recomputed)
[1] = compound: CN1CC[C@H](c2c(O)cc(O)c3c(=O)cc(-c4ccccc4Cl)oc23)[C@H](O)C1 [alvocidib]
How it was run: (§1)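 Dounce homogenisation of K562 pellets in PBS pH 7.4 with 1 mM MgCl2 produced a crude extract, used at 1 mg/mL protein. Exposure to 10 μM compound lasted 30 min, and aliquots were then heated for 3 min across 48°C-58°C, pooled and brought to 0.5% NP-40 at 4°C. The supernatant after 21,000xg for 90 min was quantified by TMTpro 16plex LC-MS/MS with channel sums equalised. Duplicate values are given as log-two fold change in thermal stability relative to solvent controls.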

[2] = compound: CN1CCc2c(c3ccccc3n2Cc2ccc(C(=O)NO)cc2)C1 [Tubastatin A]
How it was run: as §1

[3] = compound: CNC(=O)C1=CC=CC=C1NC2=NC(=NC=C2Cl)NC3=C(C=C(C=C3)N4CCOCC4)OC
How it was run: as §1

[4] = compound: CNC(=O)c1ccc(Nc2ncc(C(F)(F)F)c(NCc3nccnc3N(C)S(C)(=O)=O)n2)cc1 [defactinib]
How it was run: as §1

[5] = compound: CNc1nc(-c2ccc3c(N)n[nH]c3c2)cc(N2C[C@@H](C(=O)NC3CCCCC3)CC[C@H]2C)n1
How it was run: as §1

[6] = compound: COC(=O)N[C@@H](C)CNc1nccc(-c2cn(C(C)C)nc2-c2cc(Cl)cc(NS(C)(=O)=O)c2F)n1 [encorafenib]
How it was run: as §1

[7] = compound: COC(=O)[C@H](CCSC)NC(=O)C1=C(C=C(C=C1)NC[C@H](CS)N)C2=CC=CC=C2
How it was run: as §1

[8] = compound: COc1cc(Nc2ncc3c(n2)-c2ccc(Cl)cc2C(c2c(F)cccc2OC)=NC3)ccc1C(=O)O [alisertib]
How it was run: as §1

[9] = compound: COc1cc2nc(-c3cc(F)ccc3O)nc(N[C@@H]3CNC[C@H]3C(C)(C)O)c2cc1OC
How it was run: as §1

[10] = compound: COc1cc2ncnc(Nc3ccc(F)c(Cl)c3)c2cc1OCCCN1CCOCC1 [gefitinib]
How it was run: as §1

[11] = compound: CS(=O)(=O)CCNCc1ccc(-c2ccc3ncnc(Nc4ccc(OCc5cccc(F)c5)c(Cl)c4)c3c2)o1 [lapatinib]
How it was run: as §1

[12] = compound: CS(=O)(=O)N1CCN(Cc2cc3nc(-c4cccc5[nH]ncc45)nc(N4CCOCC4)c3s2)CC1 [pictilisib]
How it was run: as §1

[13] = compound: C[C@@H](Oc1cc(-c2cnn(C3CCNCC3)c2)cnc1N)c1c(Cl)ccc(F)c1Cl [crizotinib]
How it was run: as §1

[14] = compound: C[C@H](C1=CC=C(C=C1)C(=O)NC2=C3C=CNC3=NC=C2)N
How it was run: as §1

[15] = compound: C[C@H](Nc1ncnc2nc[nH]c12)c1cc2cccc(Cl)c2c(=O)n1-c1ccccc1 [duvelisib]
How it was run: as §1

[16] = compound: Cc1cc(Nc2cc(CN3CCOCC3)c3nc(C)c(Cc4ccc(Cl)cc4F)n3n2)n[nH]1 [gandotinib]
How it was run: as §1

[17] = compound: Cc1cc(Nc2cc(N3CCN(C)CC3)nc(Sc3ccc(NC(=O)C4CC4)cc3)n2)n[nH]1 [tozasertib]
How it was run: as §1

[18] = compound: Cc1ccc(-n2nc(C(C)(C)C)cc2NC(=O)Nc2ccc(OCCN3CCOCC3)c3ccccc23)cc1 [doramapimod]
How it was run: as §1

[19] = compound: Cc1ccc(NC(=O)c2ccc(CN3CC[C@H](N(C)C)C3)c(C(F)(F)F)c2)cc1Nc1nccc(-c2cncnc2)n1 [bafetinib]
How it was run: as §1

[20] = compound: Cc1cccc(CC(=O)N2CCc3c2ccc(-c2cn(C)c4ncnc(N)c24)c3F)n1
How it was run: as §1

Chain of UniProt P24311 (P24311 whole entry, looked up): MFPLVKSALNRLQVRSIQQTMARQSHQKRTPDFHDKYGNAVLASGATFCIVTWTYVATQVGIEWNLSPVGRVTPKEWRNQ
Chain of UniProt Q92989 (Q92989 whole entry, looked up): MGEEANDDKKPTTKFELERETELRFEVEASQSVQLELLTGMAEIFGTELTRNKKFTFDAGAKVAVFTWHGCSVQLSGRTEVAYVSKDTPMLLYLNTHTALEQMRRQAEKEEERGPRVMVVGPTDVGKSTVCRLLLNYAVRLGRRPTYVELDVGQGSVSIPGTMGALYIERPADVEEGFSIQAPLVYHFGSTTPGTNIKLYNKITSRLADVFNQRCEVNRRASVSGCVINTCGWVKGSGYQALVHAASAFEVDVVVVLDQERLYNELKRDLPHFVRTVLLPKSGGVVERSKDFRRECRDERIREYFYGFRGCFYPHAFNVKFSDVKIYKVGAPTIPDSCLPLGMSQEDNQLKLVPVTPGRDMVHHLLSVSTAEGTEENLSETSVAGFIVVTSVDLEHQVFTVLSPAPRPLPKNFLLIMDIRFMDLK
Chain of UniProt O95628 (O95628 whole entry, looked up): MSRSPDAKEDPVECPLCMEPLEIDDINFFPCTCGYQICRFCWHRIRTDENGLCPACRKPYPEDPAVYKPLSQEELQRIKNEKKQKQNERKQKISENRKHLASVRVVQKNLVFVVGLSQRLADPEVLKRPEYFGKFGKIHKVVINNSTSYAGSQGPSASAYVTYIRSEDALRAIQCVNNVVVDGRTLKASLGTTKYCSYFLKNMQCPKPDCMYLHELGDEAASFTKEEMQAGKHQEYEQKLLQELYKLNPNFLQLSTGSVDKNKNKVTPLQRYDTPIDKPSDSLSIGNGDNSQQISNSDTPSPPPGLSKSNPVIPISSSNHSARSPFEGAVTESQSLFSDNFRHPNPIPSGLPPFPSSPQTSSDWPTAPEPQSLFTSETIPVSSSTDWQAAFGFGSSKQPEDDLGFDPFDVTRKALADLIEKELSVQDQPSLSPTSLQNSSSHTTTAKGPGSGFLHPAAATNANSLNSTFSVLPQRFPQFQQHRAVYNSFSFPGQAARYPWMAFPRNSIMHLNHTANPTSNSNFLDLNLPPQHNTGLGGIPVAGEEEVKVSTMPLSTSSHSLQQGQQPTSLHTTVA
Chain of UniProt O15247 (O15247 whole entry, looked up): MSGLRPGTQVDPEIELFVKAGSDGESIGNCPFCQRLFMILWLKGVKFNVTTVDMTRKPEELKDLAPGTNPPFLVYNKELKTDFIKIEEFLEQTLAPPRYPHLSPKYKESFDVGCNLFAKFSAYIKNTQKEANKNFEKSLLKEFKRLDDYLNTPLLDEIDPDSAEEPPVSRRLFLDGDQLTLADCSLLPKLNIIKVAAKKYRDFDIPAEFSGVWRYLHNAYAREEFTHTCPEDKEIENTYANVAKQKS
Chain of UniProt Q9NQI0 (Q9NQI0 whole entry, looked up): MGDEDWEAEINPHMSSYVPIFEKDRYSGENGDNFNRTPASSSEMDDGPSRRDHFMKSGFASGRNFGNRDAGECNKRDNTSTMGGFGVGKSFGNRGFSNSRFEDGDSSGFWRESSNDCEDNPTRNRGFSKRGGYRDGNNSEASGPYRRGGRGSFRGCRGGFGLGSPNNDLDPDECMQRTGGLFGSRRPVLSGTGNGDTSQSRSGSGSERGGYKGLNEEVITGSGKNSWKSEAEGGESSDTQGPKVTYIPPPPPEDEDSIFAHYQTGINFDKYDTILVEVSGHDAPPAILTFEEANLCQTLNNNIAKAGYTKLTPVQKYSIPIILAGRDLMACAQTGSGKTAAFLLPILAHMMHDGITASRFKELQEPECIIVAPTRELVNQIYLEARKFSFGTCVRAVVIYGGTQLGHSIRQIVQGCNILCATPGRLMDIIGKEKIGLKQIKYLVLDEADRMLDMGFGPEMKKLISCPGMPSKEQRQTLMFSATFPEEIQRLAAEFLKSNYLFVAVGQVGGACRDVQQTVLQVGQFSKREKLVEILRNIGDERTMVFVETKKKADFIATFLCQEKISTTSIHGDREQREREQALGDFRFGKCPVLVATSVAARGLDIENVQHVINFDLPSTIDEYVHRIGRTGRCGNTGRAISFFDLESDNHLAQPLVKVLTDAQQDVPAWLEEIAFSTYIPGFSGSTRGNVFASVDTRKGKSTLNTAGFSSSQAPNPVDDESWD
Chain of UniProt Q9P0U4 (Q9P0U4 whole entry, looked up): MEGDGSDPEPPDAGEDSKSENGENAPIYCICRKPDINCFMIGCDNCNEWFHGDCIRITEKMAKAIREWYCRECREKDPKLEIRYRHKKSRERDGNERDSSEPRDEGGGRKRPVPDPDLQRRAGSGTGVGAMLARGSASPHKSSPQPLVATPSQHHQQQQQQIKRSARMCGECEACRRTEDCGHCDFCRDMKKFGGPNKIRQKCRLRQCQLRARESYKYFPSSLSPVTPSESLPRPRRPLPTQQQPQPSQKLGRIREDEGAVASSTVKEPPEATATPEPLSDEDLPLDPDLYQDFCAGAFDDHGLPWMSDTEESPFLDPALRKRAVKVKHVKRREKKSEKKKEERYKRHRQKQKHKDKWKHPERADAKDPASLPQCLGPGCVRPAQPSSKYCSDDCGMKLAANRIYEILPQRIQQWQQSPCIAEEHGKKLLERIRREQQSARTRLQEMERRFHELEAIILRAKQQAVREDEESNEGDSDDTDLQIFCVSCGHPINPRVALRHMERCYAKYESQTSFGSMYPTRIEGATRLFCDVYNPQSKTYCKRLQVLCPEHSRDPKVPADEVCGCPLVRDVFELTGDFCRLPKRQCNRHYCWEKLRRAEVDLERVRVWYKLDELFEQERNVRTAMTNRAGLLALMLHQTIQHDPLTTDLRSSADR
Chain of UniProt O96017 (O96017 whole entry, looked up): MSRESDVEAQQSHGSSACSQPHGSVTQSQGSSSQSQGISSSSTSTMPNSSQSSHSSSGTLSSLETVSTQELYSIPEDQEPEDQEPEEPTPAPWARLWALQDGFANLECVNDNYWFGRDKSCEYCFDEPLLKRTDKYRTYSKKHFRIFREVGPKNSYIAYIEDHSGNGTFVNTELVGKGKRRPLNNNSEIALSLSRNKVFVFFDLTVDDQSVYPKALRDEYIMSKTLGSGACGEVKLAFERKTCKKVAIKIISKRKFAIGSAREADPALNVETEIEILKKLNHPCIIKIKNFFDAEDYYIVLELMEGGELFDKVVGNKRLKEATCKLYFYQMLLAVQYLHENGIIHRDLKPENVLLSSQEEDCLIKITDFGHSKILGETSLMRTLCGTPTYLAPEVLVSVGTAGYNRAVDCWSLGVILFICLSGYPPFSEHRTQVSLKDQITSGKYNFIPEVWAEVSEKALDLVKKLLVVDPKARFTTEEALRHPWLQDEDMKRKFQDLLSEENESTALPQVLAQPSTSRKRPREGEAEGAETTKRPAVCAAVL
Chain of UniProt Q15398 (Q15398 whole entry, looked up): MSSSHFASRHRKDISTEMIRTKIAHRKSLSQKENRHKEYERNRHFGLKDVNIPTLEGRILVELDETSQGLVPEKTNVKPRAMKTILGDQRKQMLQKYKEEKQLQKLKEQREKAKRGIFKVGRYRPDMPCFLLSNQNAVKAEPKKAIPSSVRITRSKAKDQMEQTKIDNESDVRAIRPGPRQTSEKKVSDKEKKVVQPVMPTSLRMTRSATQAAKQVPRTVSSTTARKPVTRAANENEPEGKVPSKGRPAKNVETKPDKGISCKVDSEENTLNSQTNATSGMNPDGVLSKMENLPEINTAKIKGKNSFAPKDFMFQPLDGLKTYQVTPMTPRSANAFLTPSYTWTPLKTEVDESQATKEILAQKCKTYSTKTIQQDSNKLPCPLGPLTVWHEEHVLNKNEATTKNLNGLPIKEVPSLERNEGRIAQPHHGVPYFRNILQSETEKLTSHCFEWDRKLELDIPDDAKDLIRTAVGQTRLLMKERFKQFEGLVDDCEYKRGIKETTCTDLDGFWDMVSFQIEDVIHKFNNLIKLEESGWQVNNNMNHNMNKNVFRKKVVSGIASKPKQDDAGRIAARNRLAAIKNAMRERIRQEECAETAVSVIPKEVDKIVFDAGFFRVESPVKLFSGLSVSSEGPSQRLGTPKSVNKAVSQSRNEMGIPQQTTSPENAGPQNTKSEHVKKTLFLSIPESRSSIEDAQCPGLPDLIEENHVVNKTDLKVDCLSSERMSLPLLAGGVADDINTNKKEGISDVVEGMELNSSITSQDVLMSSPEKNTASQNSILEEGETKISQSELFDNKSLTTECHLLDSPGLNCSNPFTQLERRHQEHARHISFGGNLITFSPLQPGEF
Chain of UniProt Q9H078 (Q9H078 whole entry, looked up): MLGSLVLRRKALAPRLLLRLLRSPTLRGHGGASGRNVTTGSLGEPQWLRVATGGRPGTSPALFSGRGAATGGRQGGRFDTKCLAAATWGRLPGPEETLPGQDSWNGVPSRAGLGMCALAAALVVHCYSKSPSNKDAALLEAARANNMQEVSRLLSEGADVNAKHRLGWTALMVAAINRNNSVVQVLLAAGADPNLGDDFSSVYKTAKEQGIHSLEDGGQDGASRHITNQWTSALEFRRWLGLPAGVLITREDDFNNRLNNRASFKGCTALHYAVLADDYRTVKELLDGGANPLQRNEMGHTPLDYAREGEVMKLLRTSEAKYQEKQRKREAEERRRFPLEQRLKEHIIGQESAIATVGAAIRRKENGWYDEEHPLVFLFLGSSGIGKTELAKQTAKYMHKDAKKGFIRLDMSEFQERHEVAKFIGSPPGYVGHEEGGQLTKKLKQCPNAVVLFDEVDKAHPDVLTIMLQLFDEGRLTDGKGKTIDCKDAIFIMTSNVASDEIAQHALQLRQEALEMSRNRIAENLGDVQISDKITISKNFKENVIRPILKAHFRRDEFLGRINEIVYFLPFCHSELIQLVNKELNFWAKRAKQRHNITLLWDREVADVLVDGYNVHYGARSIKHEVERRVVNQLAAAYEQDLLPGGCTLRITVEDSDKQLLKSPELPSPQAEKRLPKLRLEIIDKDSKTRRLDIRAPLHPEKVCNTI
Chain of UniProt P61024 (P61024 whole entry, looked up): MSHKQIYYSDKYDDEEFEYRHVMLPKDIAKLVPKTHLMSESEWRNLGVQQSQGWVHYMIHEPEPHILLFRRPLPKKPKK

Target	log2 fold change [1]	log2 fold change [2]	log2 fold change [3]	log2 fold change [4]	log2 fold change [5]	log2 fold change [6]	log2 fold change [7]	log2 fold change [8]	log2 fold change [9]	log2 fold change [10]	log2 fold change [11]	log2 fold change [12]	log2 fold change [13]	log2 fold change [14]	log2 fold change [15]	log2 fold change [16]	log2 fold change [17]	log2 fold change [18]	log2 fold change [19]	log2 fold change [20]
CSDE1 isoform 4 (UniProt O75534)	0	-0.104	0.01	0	-0.014	-0.008	0.209 (active)	0.004	-0.021	-0.014	0.001	-0.004	-0.006	0.041	-0.015	-0.095	0.003	0.005	-0.021	-0.017
CXXC1 isoform 2 (UniProt Q9P0U4)	-0.003	-0.138	-0.021	-0.004	0.468 (active)	-0.032	0.152	0.069	0.068	0.015	-0.024	0.107	-0.089	0.058	0.154	-0.046	-0.028	0.018	-0.047	0.005
CWC22 (UniProt Q9HCG8)	0.112	-0.035	0	-0.026	-0.036	0.046	0.093	-0.065	-0.058	-0.028	0.059	-0.027	-0.051	0.46 (active)	0.011	-0.207	0.072	-0.019	-0.088	-0.109
CKS1B (UniProt P61024)	0.117	-0.001	0.032	0.075	-0.055	0.04	-0.014	-0.031	-0.024	0.071	0.039	0.002	0.094	0.302 (active)	-0.045	-0.183	0.047	0.023	0.068	-0.324 (active)
DHCR7 (UniProt Q9UBM7)	-0.008	-0.038	-0.008	0.016	-0.031	0.019	0.037	0.029	-0.008	-0.035	-0.092	-0.039	-0.103	-0.024	0.067	-0.215 (active)	-0.01	0.002	0.024	0.013
DNAH10 (UniProt Q8IVF4)	-0.248	0.056	-0.086	-0.074	0.246	-0.04	-0.001	0.027	0.046	0.043	-0.075	0.066	-0.136	-0.553 (active)	0.044	0.172	-0.024	0.076	-0.08	0.196
CSNK1G3 (UniProt Q9Y6M4)	0.032	0.064	0.014	0.069	0.03	0.018	-0.033	-0.005	0.459 (active)	-0.005	-0.155	0.118	0.026	0.214	-0.042	-0.032	-0.048	-0.003	-0.09	-0.021
CHEK2 (UniProt O96017)	0.093	-0.007	0.207 (active)	0.022	-0.085	-0.022	0.092	0	-0.052	0.09	0.08	-0.012	0.069	-0.011	0.002	-0.019	0.039	0.018	-0.046	-0.008
DENND1B (UniProt Q6P3S1)	0.074	0.152	-0.105	0.099	0.023			-0.146	-0.226	-0.102	0.1	0.096	-0.019	0.003	-0.08	-0.194		-0.072	0.154	-0.03
COL6A5 (UniProt A8TX70)	-0.544	0.029	-0.048	-0.111	0.256	-0.088	0.1	-0.038	0.07	-0.034	-0.07	-0.035	-0.197	-0.966 (active)	0.013	0.295	-0.099	0.053	-0.13	0.486 (active)
CLIC2 (UniProt O15247)	0.002	-0.002	0.034	0.03	0.024	-0.016	0.018	0.02	-0.014	-0.038	-0.057		-0.002	-0.037	-0.039	-0.015	-0.016	-0.022	-0.009	0.005
CLIP1 isoform 1 (UniProt P30622)	-0.005	0.038	0.014	-0.006	-0.008	0.003	-0.03	-0.016	0.014	0.001	0.006		0.023	-0.023	0.004	0.036	0.001	0.011	-0.003	-0.01
COX7B (UniProt P24311)	0.013	0.02	0.112	0.042	-0.014	-0.022	0.315 (active)	0.028	0.018	-0.139	-0.002		0.058	0.025	0.005	0.01	0.035	0.035		0.099
CLCN3 (UniProt P51790)	-0.03	-0.012	-0.042	-0.024	-0.194	0.05	0.003	0.005	-0.043	0.029	0.004		0.014	-0.09	-0.017	-0.106	-0.008	0.033	-0.004	0.13
CLUH, A0A494C0R8	0.076	-0.08	-0.015	-0.184	-0.049	-0.089	0.054	-0.05	0.005	0.138	-0.052		-0.019	0.557 (active)	0.154	-0.108	-0.025	-0.026	-0.091	-0.14
CLPB isoform 2 (UniProt Q9H078)	0.065	-0.075	0.031	0.086	-0.049	0.025	-0.053	0.001	-0.036	0.034	-0.034		-0.03	0.024	-0.015	-0.093	0.046	-0.01	-0.072	0.039
DLD (UniProt P09622)	-0.024	0.041	0.03	-0.02	0.046	-0.014	-0.13	0	0.008	-0.055	-0.003	0.009	-0.001	-0.067	-0.012	0.047	-0.016	-0.001	0.005	0.012
DDX4 (UniProt Q9NQI0)	-0.234	-0.173	-0.05	-0.058	-0.116	-0.047	-0.02	0.032	-0.007	0.021	-0.045	0.035		-0.481 (active)	0.02	0.132	0.078		-0.167	0.174
CLP1 (UniProt Q92989)	-0.103	-0.179	0.004	0.071	-0.037	0.02	0.023	-0.002	0.031	0.033	-0.003		-0.041	-0.12	-0.056	0.008	0.004	0.032	0.01	0.047
CNOT4 isoform 9 (UniProt O95628)	-0.351	0.04	-0.087	-0.085	-0.047	0.037	0.003		0.002		-0.006	-0.014	0.077	-1.01 (active)	-0.009	0.298	0.04	-0.184	-0.031	0.271
DIAPH1 (UniProt H9KV28)	-0.039	0.032	0.036	0.012		0.054	0.213	-0.012	0.026	-0.005	0.003	0.087	-0.047	-0.039		0.199	0.049	0.099	-0.171	0.158
DNAH5 (UniProt Q8TE73)	-0.189	0.073	-0.032	-0.014	-0.051			-0.029	-0.019	0.052	0.043	-0.005		-0.422 (active)	-0.051	0.181			-0.047	0.175
DLGAP5 (UniProt Q15398)	-0.007	-0.021	0.01	0.004	-0.004	0.024	0	-0.016	-0.02	-0.001	0.02	0	-0.016	-0.029	-0.005	0.049	-0.014	0.001	-0.008	0.04
CLASP1 (UniProt Q7Z460)	-0.057	-0.032	-0.005	-0.037	-0.006	0.058	0.009	0.036	-0.001	0.018	0		-0.051	-0.09	-0.003	0.188	0.004	0.03	-0.042	0.185

From the supplement of paper PMC10849652
